D3 ag – qHTS of D3 Dopamine Receptor Agonist: qHTS; AID 652048, 2013; D(3) dopamine receptor (Homo sapiens), P35462; max activation, %; D3R DiscoveRx beta-arrestin cells, luminescence, 90 min; 410,000 compounds, 0.58% hits; in the data active = max activation above about 30%; note: 0% is about no effect
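Cells at 1500/well, incubated overnight, then treated with pinned compounds (dopamine as control) for 90 min at 37 degrees C. DiscoveRx reagent added for 30 - 60 minutes at room temperature; luminescence read.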
TRPML1 agonist – qHTS for Agonists of the Human Mucolipin Transient Receptor Potential 1 (TRPML1). activation, % (test concentration not listed). Mucolipin-1 (Homo sapiens), Q9GZU1. TRPML1-expressing cells, Ca2+ dye fluorescence, FDSS. 410,000 compounds, 0.12% hits; in the data active = activation above about 50%; note: 0% is about no effect
Target sequence (Q9GZU1 whole entry, looked up): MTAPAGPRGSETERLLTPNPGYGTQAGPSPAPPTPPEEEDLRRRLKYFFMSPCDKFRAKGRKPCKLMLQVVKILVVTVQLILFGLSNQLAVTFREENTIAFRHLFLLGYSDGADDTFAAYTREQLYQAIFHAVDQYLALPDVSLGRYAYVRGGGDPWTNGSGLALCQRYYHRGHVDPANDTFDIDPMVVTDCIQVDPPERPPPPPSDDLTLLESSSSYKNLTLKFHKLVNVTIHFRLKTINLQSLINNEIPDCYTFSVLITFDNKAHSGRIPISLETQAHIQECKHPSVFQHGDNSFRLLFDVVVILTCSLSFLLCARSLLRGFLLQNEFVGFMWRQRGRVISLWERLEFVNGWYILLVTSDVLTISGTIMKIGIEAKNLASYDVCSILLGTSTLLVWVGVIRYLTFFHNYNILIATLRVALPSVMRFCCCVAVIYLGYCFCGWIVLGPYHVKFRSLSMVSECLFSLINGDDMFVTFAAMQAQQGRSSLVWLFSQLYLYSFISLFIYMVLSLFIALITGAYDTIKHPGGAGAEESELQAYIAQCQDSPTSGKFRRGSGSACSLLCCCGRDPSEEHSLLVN
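Calcium fluorescence on an FDSS kinetic reader gave the read-out. Tet-induced TRPML1-DL cells were plated overnight, dye-loaded (Ca8 with quencher, 45-90 min, room temperature, dark), then read 110 s after compound addition, and again 110 s after 4uM final 54-4 (EC80).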
D3 antag – qHTS of D3 Dopamine Receptor Antagonist: qHTS; D(3) dopamine receptor (Homo sapiens), P35462; D3R cells, DiscoveRx beta-arrestin luminescence, antagonist mode; stronger effect = lower value; max response, negative = inhibition, %; 360,000 compounds, 2.5% hits; AID 652054, 2013; in the data active = max response below about -50%; note: % is set by controls: 0 for no effect and ±100 for the full control effect
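Cells plated overnight at 1500 cells/well, then exposed to library compounds with dopamine controls for 90 minutes at 37 degrees C. DiscoveRx reagent added for 30–60 minutes at room temperature; luminescence read, quantitative HTS format.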
TRPML1 blocker – qHTS for Inhibitors of the Human Mucolipin Transient Receptor Potential 1 (TRPML1); TRPML1-inducible cells, Ca2+ dye fluorescence, FDSS; stronger effect = lower value; inhibition of EC80 agonist-evoked calcium signal; activity change, negative = inhibition, % (test concentration not listed); 390,000 compounds, 0.02% hits; in the data active = activity change below about -50%;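 note: stimulus is agonist 54-4 at its EC80 concentration; % is set by controls: 0 for no effect and ±100 for the full control effect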
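Calcium fluorescence in TRPML1-DL cells induced overnight with Tet: a 110 s read after compound pin addition, then a 110 s antagonist read after challenge with 54-4 at 4 uM final (EC80).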
Active calls of the source: *; ? = inconclusive; . = not tested or not shown. Most compounds without a hit are left out; they make up all but 2.9% or so of the library.

SMILES	D3 ag	TRPML1 agonist	D3 antag	TRPML1 blocker
O=C(Nc1ccccc1)c1cnc(-c2ccccc2)nc1-c1ccccc1	43*	-1	28	2
CC[C@@]12C(=O)N(c3cccc(Cl)c3)C(=O)N1[C@H](c1cccc(C)c1)[C@@H]1C(=O)N(Cc3ccccc3)C(=O)[C@@H]12	2	1	?	12
COc1cccc(C(=O)N2CCCCC2CCN2CCCCC2)c1 (stereo not given)	-23	0	.	3
COc1cc2nc(/C=C/c3ccc(N(C)C)cc3)sc2cc1SC	23	120*	66	-12
COCCn1c(C)cc(C(=O)COC(=O)c2ccc(Br)o2)c1C	-3	-1	-82*	-11
Cc1ccc(-c2nc(C(Cl)Cl)c3ccccc3n2)cc1	-17	.	-60*	.
COc1ccc([C@H]2CC(=O)C=C(c3cccc4c3Oc3ccccc3S4)C2)cc1OC	75*	-1	145	1
CC(=O)c1cccc(NC(=O)C2=CC(c3ccc4c(c3)OCO4)=NS(=O)(=O)N2C)c1	-21	1	-62*	-10
COc1ccccc1CNC(=O)Cc1c(C)c2c(cc(C)c3c(C)coc32)oc1=O	4	0	.	-1
C[C@H](CO)N1C[C@H](C)[C@H](CN(C)Cc2cccc(O)c2)OCc2ccccc2-c2c(n(C)c3ccccc23)C1=O	45*	0	24	7
Clc1cccc(CNCCCSc2ncccn2)c1Cl	-18	-1	-70*	-6
N#CC1=C(SCC(=O)c2ccc(Br)cc2)NC2=C(C(=O)CCC2)C1c1ccco1 (stereo not given)	1	-1	-59*	39
O=S(=O)(Nc1cccc2ncccc12)c1cccs1	-19	0	-69*	19
Cc1c(Cl)cccc1N1CC(C)(C)C1=O	8	52*	1	-17
S=c1[nH]nc(-c2c[nH]c3ccccc23)o1	8	0	-4	-4
COc1cccc(NC(=O)COc2ccccc2C(=O)Nc2ccccc2)c1	.	0	.	.
CCn1cc2nc(SCC(=O)Nc3ccccc3C(F)(F)F)n(Cc3ccc(C)cc3)c(=O)c2n1	-4	1	.	-4
O=C(NCCc1ccccc1)C1CCCN(S(=O)(=O)c2cnc[nH]2)C1 (stereo not given)	-1	0	-23	6
Cc1ccc(NS(=O)(=O)c2cccc(C(=O)NC3CCN(Cc4ccccc4)CC3)c2)cc1	-22	1	?	-5
Cc1c(O)c2c(c(C(=O)/C=C/c3ccccc3)c1O)OC(C)(C)C=C2	.	-1	.	.
Cc1ccc(N=C2C(=O)Nc3ccc(Br)cc32)cc1	-20	0	-67*	6
Cc1cn2c(=O)cc(COC(=O)c3cccc(NC(=O)C(C)Oc4ccccc4)c3)nc2s1 (stereo not given)	2	3	.	8
COc1ccc(CCN(C)CC(O)COC(c2ccc(F)cc2)c2ccc(F)cc2)cc1OC (stereo not given)	-20	3	-61*	8
C=CCn1c(SCC(=O)Nc2ccccc2C)nc2sc(C)c(C)c2c1=O	2	-1	6	2
COc1cc2c(NC3CCN(C)CC3)nc(N3CCCN(C)CC3)nc2cc1OCCCCCN(C)C	.	-1	.	.
SMILES	D3 ag	TRPML1 agonist	D3 antag	TRPML1 blocker
Cc1ccc(CN2CCN(C/C=C/c3ccc(F)cc3)CC2CCO)o1 (stereo not given)	-14	0	-93*	-25
COc1ccc(Cc2nnc(NCCO)[nH]c2=O)cc1	33*	-1	6	8
CCCCNC(=O)Nc1ccnn1C1CCCCC1	-7	0	-76*	-2
O=C(CCn1c(=O)sc2ccccc21)NCCC1=CCCCC1	-30	0	-108*	12
COc1cc(OC)cc(-n2c(=O)c3ccccc3n(Cc3ccccc3C#N)c2=O)c1	-10	1	.	2
CC(C)OCCCn1c(=S)[nH]c2ncccc2c1=O	0	1	0	15
O=C(Nc1ccccc1C(=O)NCc1ccccc1)c1ccccc1Br	10	6	12	10
Cc1oc2c(c(=O)c1C)C(=O)CC(c1ccccc1)C2 (stereo not given)	4	0	9	-14

Screens (PubChem)
